Laboratory results taken from PubChem BioAssay.
Active and inactive are the calls of the source.

Assays:
[1] = small molecules captured by biotinylated probe aFSTL3 – biochemical, small-molecule microarray, fluorescence 635/667, stem cell growth factor project, primary screen (AID 1064); settings: higher = more signal;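 further: measures binding of the biotinylated anti-FSTL3 antibody to printed compounds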
[2] = binders from COS7 lysate, DM2A8 probe, primary screen, torsin A project, cell lysate, small-molecule microarray, fluorescence 635/667 (AID 1065); settings: higher = more signal, COS7 lysate expressing mutant human TOR1A
[3] = small molecules captured by biotinylated probe aFGF2 – biochemical, small-molecule microarray, fluorescence 635/667, stem cell growth factor project, primary screen (AID 1067); settings: higher = more signal;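 further: measures binding of biotinylated aFGF2 protein to printed compounds on slides; z-score merges feature fluorescence and signal-to-noise across triplicate slides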
[4] = small molecules captured by biotinylated probe aFGF10 – biochemical, small-molecule microarray, fluorescence 635/667, stem cell growth factor project, primary screen (AID 1071); settings: higher = more signal;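 further: score merges 667 nm spot intensity and signal to noise from triplicate slides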
[5] = molecular target: Neurogenic locus notch homolog protein 2 (Homo sapiens) (UniProt Q04721); test: small molecules binding Notch2 protein – biochemical, small-molecule microarray, 635 nm fluorescence, stem cell growth factors, primary screen (AID 1073); settings: higher = more signal
[6] = molecular target: Pro-neuregulin-1, membrane-bound isoform (Homo sapiens) (UniProt Q02297); test: small molecules binding neuregulin-1 protein – biochemical, small-molecule microarray, fluorescence 635/667, psychiatric disease protein project, primary screen (AID 1075); settings: NRG1 binding, 635 nm fluorescence, higher = more signal;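 further: score combines 667 nm spot fluorescence with signal to noise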
[7] = system: Neuregulin-1 EGF-like domain; test: small molecules binding NRG1 EGF domain – biochemical, small-molecule microarray, 635 nm fluorescence, primary screen (AID 1081); settings: higher = more signal;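 further: binding of the protein to compounds printed on small-molecule microarray slides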
[8] = FRG1 expression reporter modulators in myotubes – cell-based, C2C12 myotubes, firefly/Renilla luciferase, luminescence, FRG1 inhibition for FSHD, primary screen (AID 1084); settings: FRG1 promoter luciferase, higher = more signal, called active from +8 up or from −8 down
[9] = small molecules captured by biotinylated probe aFST – biochemical, small-molecule microarray, fluorescence 635/667, stem cell growth factor project, primary screen (AID 1086); settings: higher = more signal;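 further: score merges 667 nm fluorescence with signal-to-noise of each printed compound spot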
[10] = binders of probe aHhip on microarray, primary screen, stem cell growth factor project, biochemical, small-molecule microarray, fluorescence 635/667 (AID 1087); settings: higher = more signal;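 further: score merges spot fluorescence at 667nm with spot signal to noise ratio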
[11] = system: PRMT1 (protein arginine N-methyltransferase 1); test: small molecules binding arginine methyltransferase PRMT1 – biochemical, small-molecule microarray, 635 nm fluorescence, primary screen (AID 1088); settings: higher = more signal;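 further: binding of Prmt1 protein to compounds spotted on small-molecule microarray slides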
[12] = growth effects on S. cerevisiae YJM789 – YJM789 clinical isolate, OD600, 24 h, basal, primary screen (AID 1089); settings: higher = more signal, called active from +8 up or from −8 down;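 further: growth of clinical yeast isolate S. cerevisiae YJM 789 seeded 1000 cells per well; test concentration not given here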
[13] = S. pombe growth modifiers, basal conditions – strain 972, OD600, 24 h, no modulator, primary screen (AID 1090);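 further: basal condition with compound alone and no growth modifier present; test concentration not given here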; settings: S. pombe 972 growth, higher = more signal, called active from +8 up or from −8 down
[14] = budding yeast growth modifiers under rapamycin – strain BY4716, OD600, 96 h, primary screen (AID 1091); further: test concentration not given here; settings: S. cerevisiae BY4716 + rapamycin, higher = more signal, called active from +8 up or from −8 down
[15] = molecular target: Torsin-1A-interacting protein 2 (Homo sapiens) (UniProt Q8NFQ8); test: small molecules binding lysate-expressed LULL1 – cell lysate, human LULL1 lysate, 635/667 nm fluorescence, primary screen (AID 1092); settings: small-molecule microarray, hLULL1 lysate binding, 635 nm fluorescence; higher = more signal;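 further: probe is lysate of COS7 cells overexpressing human LULL1; score merges per-feature 667 nm fluorescence with signal-to-noise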
[16] = optical density change of DRC41 E. coli – strain DRC41, OD650, 24 h, E. coli filamentation project, primary screen (AID 1093);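 further: MC1000 strain lacking acrAB efflux and sulA so SOS filamentation is blocked; test concentration not given here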; settings: E. coli DRC41 growth, higher = more signal, called active from +8 up or from −8 down
[17] = probe aLefty2 binding to arrayed compounds – biochemical, biotinylated probe, 635/667 nm fluorescence, primary screen (AID 1094); settings: small-molecule microarray, higher = more signal;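 further: score merges spot fluorescence near 667 nm with spot signal-to-noise ratio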
[18] = system: Noggin (protein binding on small-molecule microarray); test: small molecules binding Noggin protein – biochemical, 635/667 nm fluorescence, primary screen (AID 1095); settings: 635 nm fluorescence, higher = more signal;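 further: score merges 667 nm feature fluorescence with signal to noise over triplicate slides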
[19] = molecular target: Neurogenic locus notch homolog protein 3 (Homo sapiens) (UniProt Q9UM47); test: small molecules binding NOTCH3 protein – biochemical, 635/667 nm fluorescence, primary screen (AID 1096); settings: small-molecule microarray, 635 nm fluorescence, higher = more signal
[20] = probe aEGFR binding to arrayed compounds – biochemical, biotinylated probe, 635/667 nm fluorescence, primary screen (AID 1097); settings: small-molecule microarray, higher = more signal;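 further: probe is a biotinylated anti-EGFR antibody binding compounds printed on slides; score combines fluorescence near 667 nm and signal to noise of each spot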

Sequence of Pro-neuregulin-1, membrane-bound isoform (Homo sapiens) (Q02297 whole entry, looked up, the tested form may be a part, canonical isoform): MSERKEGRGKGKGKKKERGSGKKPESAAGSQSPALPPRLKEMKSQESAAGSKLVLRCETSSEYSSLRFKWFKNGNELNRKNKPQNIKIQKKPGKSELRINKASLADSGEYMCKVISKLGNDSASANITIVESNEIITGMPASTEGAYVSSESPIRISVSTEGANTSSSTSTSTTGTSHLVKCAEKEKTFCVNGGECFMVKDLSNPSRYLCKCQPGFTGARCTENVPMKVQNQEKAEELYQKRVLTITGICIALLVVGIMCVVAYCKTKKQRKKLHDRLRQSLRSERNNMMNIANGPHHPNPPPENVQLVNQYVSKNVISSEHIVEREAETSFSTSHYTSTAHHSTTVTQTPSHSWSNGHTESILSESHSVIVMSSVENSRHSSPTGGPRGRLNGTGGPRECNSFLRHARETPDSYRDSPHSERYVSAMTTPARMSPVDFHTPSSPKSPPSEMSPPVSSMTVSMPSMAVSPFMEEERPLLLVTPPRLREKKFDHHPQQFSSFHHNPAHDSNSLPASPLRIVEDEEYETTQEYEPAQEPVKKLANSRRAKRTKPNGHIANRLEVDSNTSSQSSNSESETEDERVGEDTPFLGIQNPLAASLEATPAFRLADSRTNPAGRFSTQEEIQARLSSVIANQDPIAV
Sequence of Torsin-1A-interacting protein 2 (Homo sapiens) (Q8NFQ8 whole entry, looked up): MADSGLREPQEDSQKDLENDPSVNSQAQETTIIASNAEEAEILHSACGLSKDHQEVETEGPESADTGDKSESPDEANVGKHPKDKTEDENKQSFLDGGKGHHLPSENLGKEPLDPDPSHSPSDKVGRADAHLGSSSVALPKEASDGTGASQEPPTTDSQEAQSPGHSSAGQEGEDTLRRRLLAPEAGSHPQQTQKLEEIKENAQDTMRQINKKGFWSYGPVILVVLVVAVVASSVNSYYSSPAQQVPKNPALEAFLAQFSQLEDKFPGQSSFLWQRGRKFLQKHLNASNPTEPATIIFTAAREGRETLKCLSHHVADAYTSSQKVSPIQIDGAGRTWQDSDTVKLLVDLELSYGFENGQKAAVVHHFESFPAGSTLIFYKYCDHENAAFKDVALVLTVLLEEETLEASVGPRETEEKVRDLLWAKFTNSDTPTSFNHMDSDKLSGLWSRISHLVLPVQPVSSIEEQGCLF
Sequence of Neurogenic locus notch homolog protein 3 (Homo sapiens) (Q9UM47 whole entry, looked up): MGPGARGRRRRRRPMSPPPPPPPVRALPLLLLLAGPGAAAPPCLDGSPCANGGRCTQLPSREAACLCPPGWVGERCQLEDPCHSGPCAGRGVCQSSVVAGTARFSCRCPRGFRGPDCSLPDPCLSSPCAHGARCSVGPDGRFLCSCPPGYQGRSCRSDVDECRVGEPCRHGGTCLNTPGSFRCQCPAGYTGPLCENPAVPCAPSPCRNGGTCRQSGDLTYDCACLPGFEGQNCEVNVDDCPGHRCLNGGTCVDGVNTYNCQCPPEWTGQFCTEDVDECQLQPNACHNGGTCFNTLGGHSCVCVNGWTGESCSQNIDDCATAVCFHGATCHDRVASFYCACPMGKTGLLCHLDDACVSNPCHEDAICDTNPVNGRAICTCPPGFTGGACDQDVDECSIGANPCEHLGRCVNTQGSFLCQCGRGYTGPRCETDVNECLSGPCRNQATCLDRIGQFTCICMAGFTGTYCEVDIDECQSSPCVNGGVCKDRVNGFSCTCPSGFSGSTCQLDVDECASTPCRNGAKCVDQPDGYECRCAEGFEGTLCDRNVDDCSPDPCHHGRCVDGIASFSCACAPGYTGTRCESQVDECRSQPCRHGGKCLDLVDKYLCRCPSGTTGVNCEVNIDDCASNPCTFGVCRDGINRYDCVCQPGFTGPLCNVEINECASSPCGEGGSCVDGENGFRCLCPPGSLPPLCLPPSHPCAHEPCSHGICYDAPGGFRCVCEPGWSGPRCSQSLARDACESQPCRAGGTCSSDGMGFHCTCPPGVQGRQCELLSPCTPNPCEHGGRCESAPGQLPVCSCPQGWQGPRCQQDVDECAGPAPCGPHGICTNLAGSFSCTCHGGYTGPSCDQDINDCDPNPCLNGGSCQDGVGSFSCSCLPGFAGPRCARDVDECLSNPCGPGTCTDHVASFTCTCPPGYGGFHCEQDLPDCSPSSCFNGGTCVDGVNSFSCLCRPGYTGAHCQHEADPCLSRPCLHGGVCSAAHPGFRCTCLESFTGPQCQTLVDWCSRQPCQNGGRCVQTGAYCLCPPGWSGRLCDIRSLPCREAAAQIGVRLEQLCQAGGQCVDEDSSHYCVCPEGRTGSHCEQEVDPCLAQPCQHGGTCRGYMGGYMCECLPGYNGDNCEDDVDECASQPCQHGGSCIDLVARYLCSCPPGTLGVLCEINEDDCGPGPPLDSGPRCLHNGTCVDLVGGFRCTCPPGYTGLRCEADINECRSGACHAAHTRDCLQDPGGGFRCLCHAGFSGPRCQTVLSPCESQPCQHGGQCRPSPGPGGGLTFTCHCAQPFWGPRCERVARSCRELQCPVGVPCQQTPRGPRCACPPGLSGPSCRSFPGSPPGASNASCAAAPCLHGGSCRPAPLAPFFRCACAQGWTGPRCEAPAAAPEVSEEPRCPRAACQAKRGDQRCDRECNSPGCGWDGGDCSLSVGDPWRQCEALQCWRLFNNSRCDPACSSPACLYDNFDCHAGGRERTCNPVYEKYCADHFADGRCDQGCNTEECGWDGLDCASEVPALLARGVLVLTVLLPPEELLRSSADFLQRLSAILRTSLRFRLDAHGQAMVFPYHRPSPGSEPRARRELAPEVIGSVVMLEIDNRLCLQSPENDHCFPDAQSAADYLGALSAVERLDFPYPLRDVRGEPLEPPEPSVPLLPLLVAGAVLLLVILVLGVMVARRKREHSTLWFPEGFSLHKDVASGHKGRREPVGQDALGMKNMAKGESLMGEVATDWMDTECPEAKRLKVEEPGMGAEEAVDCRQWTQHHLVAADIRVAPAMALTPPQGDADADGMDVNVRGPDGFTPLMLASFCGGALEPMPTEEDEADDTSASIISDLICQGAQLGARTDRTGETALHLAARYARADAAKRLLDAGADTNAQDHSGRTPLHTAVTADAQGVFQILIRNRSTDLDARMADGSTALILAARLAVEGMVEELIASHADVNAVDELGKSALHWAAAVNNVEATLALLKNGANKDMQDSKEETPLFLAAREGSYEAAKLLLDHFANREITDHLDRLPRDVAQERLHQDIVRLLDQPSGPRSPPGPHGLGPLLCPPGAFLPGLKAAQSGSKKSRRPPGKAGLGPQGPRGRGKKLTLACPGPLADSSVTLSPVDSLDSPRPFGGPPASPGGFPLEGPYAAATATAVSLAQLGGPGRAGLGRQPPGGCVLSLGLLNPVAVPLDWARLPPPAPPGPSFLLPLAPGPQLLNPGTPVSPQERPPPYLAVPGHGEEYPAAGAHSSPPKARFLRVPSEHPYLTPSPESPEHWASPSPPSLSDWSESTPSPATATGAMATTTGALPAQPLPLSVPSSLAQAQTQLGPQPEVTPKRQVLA

Compound: O=C(O)C1N=C(c2ccc(OCCCO)cc2)N(c2ccccc2)O1 (stereo not given)
- composite z-score [1]: 0.158
- composite z-score [2]: 0.0642
- composite z-score [3]: -0.0474
- composite z-score [4]: 0.499
- composite z-score [5]: 0.778
- composite z-score [6]: -0.145
- composite z-score [7]: 0.527
- z-score [8]: 2.09 (inactive)
- composite z-score [9]: -0.288
- composite z-score [10]: -0.136
- composite z-score [11]: 1.49
- z-score [12]: -0.371 (inactive)
- z-score [13]: 0.651 (inactive)
- z-score [14]: -0.377 (inactive)
- composite z-score [15]: 2.03
- z-score [16]: 0.281 (inactive)
- composite z-score [17]: 0.0399
- composite z-score [18]: 0.306
- composite z-score [19]: 0.12
- composite z-score [20]: -0.0828

Compound: NC(=O)N1C(=O)C2C(C1=O)C1C=C(CCCO)C2C(C2CC2)N1Cc1cc2c(cc1Br)OCO2 (stereo not given)
- composite z-score [1]: 0.225
- composite z-score [2]: -0.13
- composite z-score [3]: -0.093
- composite z-score [4]: -0.33
- composite z-score [5]: -0.191
- composite z-score [6]: 0.946
- composite z-score [7]: 0.982
- z-score [8]: -0.472 (inactive)
- composite z-score [9]: 0.0364
- composite z-score [10]: -0.0994
- composite z-score [11]: -0.918
- z-score [12]: -1.07 (inactive)
- z-score [13]: -0.435 (inactive)
- z-score [14]: -1.22 (inactive)
- composite z-score [15]: 1.36
- z-score [16]: -0.331 (inactive)
- composite z-score [17]: -0.0778
- composite z-score [18]: -0.0543
- composite z-score [19]: 0.325
- composite z-score [20]: -0.13

Compound: CCCC(=O)N(CCc1c[nH]c2ccccc12)[C@@H]1CC(C(=O)NCCO)=C[C@H](Oc2c(I)cc(CO)cc2OC)[C@H]1O
- composite z-score [1]: -0.279
- composite z-score [2]: 0.809
- composite z-score [3]: -0.0692
- composite z-score [4]: 0.187
- composite z-score [5]: -0.11
- composite z-score [6]: -0.0724
- composite z-score [7]: 0.315
- z-score [8]: -0.667 (inactive)
- composite z-score [9]: -0.0945
- composite z-score [10]: -0.214
- composite z-score [11]: 0.234
- z-score [12]: 0.5 (inactive)
- z-score [13]: -0.713 (inactive)
- z-score [14]: -0.241 (inactive)
- composite z-score [15]: 1.42
- z-score [16]: 1.55 (inactive)
- composite z-score [17]: -0.157
- composite z-score [18]: 0.259
- composite z-score [19]: -0.0693
- composite z-score [20]: -0.0708

Compound: O=C1C[C@@](C(=O)NCc2ccccc2)(c2ccc([N+](=O)[O-])cc2)[C@@H](c2ccc(CO)cc2)N1CC12CC3CC(CC(C3)C1)C2
- composite z-score [1]: -0.237
- composite z-score [2]: 0.447
- composite z-score [3]: 0.0024
- composite z-score [4]: 0.435
- composite z-score [5]: 0.815
- composite z-score [6]: 0.939
- composite z-score [7]: 1.27
- z-score [8]: -2.72 (inactive)
- composite z-score [9]: 0.282
- composite z-score [10]: -0.0994
- composite z-score [11]: 1.54
- z-score [12]: 0.893 (inactive)
- z-score [13]: 0.639 (inactive)
- z-score [14]: 8.2 (active)
- composite z-score [15]: 2.39
- z-score [16]: 0.657 (inactive)
- composite z-score [17]: -0.0965
- composite z-score [18]: 1.52
- composite z-score [19]: 1.15
- composite z-score [20]: -0.166

Compound: CCCCC(=C=CC[C@@H](O)c1cccc(OCCO)c1)C[C@@H](O)c1ccccn1
- composite z-score [1]: -0.528
- composite z-score [2]: 0.775
- composite z-score [3]: -0.0771
- composite z-score [4]: 0.702
- composite z-score [5]: 0.0548
- composite z-score [6]: 0.23
- composite z-score [7]: 1.12
- z-score [8]: 1.36 (inactive)
- composite z-score [9]: 0.381
- composite z-score [10]: -0.0618
- composite z-score [11]: 1.55
- z-score [12]: -0.937 (inactive)
- z-score [13]: -0.606 (inactive)
- z-score [14]: -0.725 (inactive)
- composite z-score [15]: 2.07
- z-score [16]: 0.149 (inactive)
- composite z-score [17]: -0.207
- composite z-score [18]: 1.46
- composite z-score [19]: 1.01
- composite z-score [20]: -0.099

Compound: O=C1NC(=O)C2C1C=CC(C(O)c1ccc(-c3ccccc3)s1)N2Nc1ccc(Cl)cc1Cl (stereo not given)
- composite z-score [1]: 0.0065
- composite z-score [2]: 0.285
- composite z-score [3]: 0.107
- composite z-score [4]: 0.297
- composite z-score [5]: 1.21
- composite z-score [6]: 1.48
- composite z-score [7]: 0.706
- z-score [8]: 2.38 (inactive)
- composite z-score [9]: 1.16
- composite z-score [10]: -0.0645
- composite z-score [11]: 0.193
- z-score [12]: -0.863 (inactive)
- z-score [13]: -1.76 (inactive)
- z-score [14]: 1.58 (inactive)
- composite z-score [15]: 3.07
- z-score [16]: -1.25 (inactive)
- composite z-score [17]: 0.214
- composite z-score [18]: 0.23
- composite z-score [19]: 0.983
- composite z-score [20]: -0.106

Compound: COc1ccc([Si](C)(C)[C@@H]2[C@@H](CCn3cc([C@H](O)c4ccccc4)nn3)O[C@]3(C(=O)N(Cc4cccc(N5CCC5=O)c4)c4ccccc43)[C@H]2C)cc1
- composite z-score [1]: -0.0168
- composite z-score [2]: -0.185
- composite z-score [3]: -0.116
- composite z-score [4]: 0.232
- composite z-score [5]: -0.205
- composite z-score [6]: 0.292
- composite z-score [7]: 0.729
- z-score [8]: 0.795 (inactive)
- composite z-score [9]: -0.162
- composite z-score [10]: -0.249
- composite z-score [11]: -0.284
- z-score [12]: -0.442 (inactive)
- z-score [13]: 1.23 (inactive)
- z-score [14]: 2.14 (inactive)
- composite z-score [15]: 0.167
- z-score [16]: -0.546 (inactive)
- composite z-score [17]: -0.0956
- composite z-score [18]: 0.459
- composite z-score [19]: -0.468
- composite z-score [20]: -0.0267

Compound: COC(=O)[C@@]1(Cc2ccccc2)[C@H]2c3cc(C(=O)N(C)C)n(Cc4ccc(OC)c(OC)c4)c3C[C@H]2CN1C(=O)c1ccccc1
- composite z-score [1]: 0.396
- composite z-score [2]: 0.517
- composite z-score [3]: 0.487
- composite z-score [4]: 1.23
- composite z-score [5]: 1.83
- composite z-score [6]: 1.62
- composite z-score [7]: 1.34
- z-score [8]: 0.115 (inactive)
- composite z-score [9]: 1.28
- composite z-score [10]: 0.66
- composite z-score [11]: 0.42
- z-score [12]: -0.257 (inactive)
- z-score [13]: 0.836 (inactive)
- z-score [14]: 0.534 (inactive)
- composite z-score [15]: 3.53
- z-score [16]: -0.793 (inactive)
- composite z-score [17]: 0.728
- composite z-score [18]: 0.0998
- composite z-score [19]: 1.03
- composite z-score [20]: 0.426

Compound: COCCOC(=O)N1C(=O)[C@@]2(c3cc(C#CC4(O)CCCCCC4)ccc31)[C@H](C(=O)Nc1nc3ccccc3s1)[C@H]1C(=O)O[C@H](c3ccccc3)[C@H](c3ccccc3)N1[C@@H]2c1ccccc1OCCO
- composite z-score [1]: 0.184
- composite z-score [2]: 1.29
- composite z-score [3]: -0.0503
- composite z-score [4]: 0.94
- composite z-score [5]: 1
- composite z-score [6]: 1.54
- composite z-score [7]: 1.29
- z-score [8]: 1.86 (inactive)
- composite z-score [9]: 0.461
- composite z-score [10]: -0.0618
- composite z-score [11]: 1.55
- z-score [12]: 0.976 (inactive)
- z-score [13]: 0.249 (inactive)
- z-score [14]: 2.12 (inactive)
- composite z-score [15]: 2.89
- z-score [16]: 1.26 (inactive)
- composite z-score [17]: -0.0575
- composite z-score [18]: 1.38
- composite z-score [19]: 1.11
- composite z-score [20]: 0.0857

Compound: C=CC[C@]12N=C(c3ccc(OCCCO)cc3)O[C@H]1c1ccccc1N(CCS(=O)(=O)c1ccccc1)C2=O
- composite z-score [1]: 0.288
- composite z-score [2]: -0.312
- composite z-score [3]: 0.0124
- composite z-score [4]: -0.0268
- composite z-score [5]: 1.07
- composite z-score [6]: 1.13
- composite z-score [7]: 1.32
- z-score [8]: -3.1 (inactive)
- composite z-score [9]: 0.0964
- composite z-score [10]: -0.3
- composite z-score [11]: 1.49
- z-score [12]: -1.07 (inactive)
- z-score [13]: -1.51 (inactive)
- z-score [14]: 0.811 (inactive)
- composite z-score [15]: 2.14
- z-score [16]: 1.02 (inactive)
- composite z-score [17]: 0.0561
- composite z-score [18]: 0.698
- composite z-score [19]: 1.07
- composite z-score [20]: -0.0828
